Screening results (PubChem BioAssay)
The full list was thinned out, with hits kept by preference.
DUX4 txn inh: inhibitors of DUX4-driven ZSCAN4 reporter expression, primary screen, 293T cells, Gaussia and Italica luciferase; AID 1224904, 2016; activity change, negative = inhibition, % (test concentration not listed); 37,000 compounds, 0.8% hits; 293T-iDUX4 ZSCAN4-Gaussia luciferase reporter, 24 h; hits give low values;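 active = mean inhibition of at least 10% in the main channel, exceeding the control channel by a set limit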
Hits are given with their value; - = inactive; ! = repeats disagree.

SMILES	DUX4 txn inh
CN(C)CC(=O)Nc1ccc2c(c1)[C@@H]1C[C@@H](CC(=O)NC3CCCCC3)O[C@@H](CO)[C@@H]1O2	-
COc1ccc(C#Cc2ccc([C@H]3[C@@H](CO)N4CCCCN(C)C[C@@H]34)cc2)cc1	-
C[C@H](CO)N1C[C@H](C)[C@@H](CN(C)S(=O)(=O)c2cccs2)Oc2ccc(NC(=O)CCCCCC(=O)Nc3ccccc3N)cc2CC1=O	-
COc1ccc(CNC(=O)C[C@@H]2CC[C@H](NC(=O)CN(C)C)[C@@H](CO)O2)cc1	-
COc1cccc(CN2[C@@H](CO)[C@@H](c3ccccc3)C23CN(Cc2ccccc2OC)C3)c1	-38.2
C[C@@H]1CC=CCCNC(=O)[C@@H](C)N(C)C(=O)c2ccccc2O1 (mixture of isomers)	-
C[C@H](CO)N1C[C@H](C)[C@@H](CN(C)C)OCc2ccccc2-c2c(n(C)c3ccccc23)C1=O	-
OC[C@@H]1[C@H](c2ccc(-c3cccc(F)c3)cc2)[C@@H]2CN(CCC(F)(F)F)CCCCN12	-
CO[C@@H]1CN(C)C(=O)c2ccc(NC(C)=O)cc2OC[C@H](C)N(Cc2cccnc2)C[C@H]1C	-
COc1cccc(NC(=O)N2C[C@H](O)COC[C@H]3O[C@H](CC(=O)NC4CCCC4)CC[C@@H]32)c1	-
C[C@@H]1CN([C@@H](C)CO)C(=O)c2c(c3ccccc3n2C)-c2ccccc2CO[C@@H]1CN(C)Cc1ccc(Cl)c(Cl)c1	-
COc1ccc2c3c(n(C)c2c1)[C@@H](CO)N(CC1CC1)CC31CN(C(=O)c2ccccc2)C1	-32
O=C(Nc1ccc(F)cc1)N1C[C@@H]2N[C@H](C1)C2c1ccc(-c2cccnc2)cc1 (stereo partly specified)	-37!
O=C1N[C@H](Cc2ccccc2)COCc2cnnn2CC[C@H]1Cc1cccc(F)c1	-
C[C@H]1CC=CC[C@H](c2ccc3c(c2)OCO3)NC(=O)[C@H](Cc2ccccc2)N(C)C(=O)c2ccccc2O1 (mixture of isomers)	-
C[C@H]1CC=CC[C@H](c2cccc(Cl)c2)NC(=O)[C@H](C)N(C)C(=O)c2ccccc2O1 (mixture of isomers)	-
C[C@@H]1CN([C@@H](C)CO)C(=O)c2c(c3ccccc3n2C)-c2ccccc2CO[C@H]1CN(C)Cc1ccncc1	-
O=C(C[C@H]1CC[C@@H]2[C@H](COC[C@@H](O)CN2C(=O)c2ccncc2)O1)NC1CCC1	-
O=C(C1CC1)N1CCCCN2[C@H](CO)[C@H](c3ccc(-c4cccc(F)c4)cc3)[C@@H]2C1	-22
COCC#Cc1ccc([C@H]2[C@@H](CO)N3C(=O)CN(C(=O)Nc4cc(F)ccc4F)C[C@H]23)cc1	-
O=C(c1ccncc1)N1CC(=O)N2[C@@H](CO)[C@H](c3ccc(-c4ccccc4F)cc3)[C@@H]2C1	-
c1cc(-c2ccc(C3[C@@H]4CN(Cc5nccs5)C[C@H]3N4)cc2)ccn1 (stereo partly specified)	-
CCCN1[C@@H]2c3ccc(C4=CCCC4)c(=O)n3C[C@H]1[C@H](CO)[C@H]2C(=O)NCc1ccccn1	-
CCCNC(=O)N1C[C@@H]2N[C@H](C1)C2c1ccc(-c2cccnc2)cc1 (stereo partly specified)	-
COc1ccc(C[C@@H]2CCn3cc(nn3)COCCNC2=O)cc1	-
SMILES	DUX4 txn inh
C[C@@H]1CN([C@@H](C)CO)C(=O)Cc2cc(NC(=O)C3CCCCC3)ccc2O[C@H]1CN(C)Cc1ccc(C(=O)Nc2ccccc2N)cc1	-
CN(C)CCCNC(=O)[C@@H]1[C@@H](CO)[C@@H]2Cn3c(ccc(-c4ccccc4)c3=O)[C@@H]2N1C	-
COc1ccccc1C#Cc1ccc([C@H]2[C@H](CO)N3CCCCN(CCC(F)(F)F)C[C@@H]23)cc1	-61
O=C(C[C@@H]1C[C@H]2c3cc(NC(=O)Cc4ccncc4)ccc3O[C@H]2[C@@H](CO)O1)NCc1ccc(-c2ccccc2)cc1	-31.4
CN(C)CC(=O)Nc1ccc2c(c1)[C@@H]1C[C@H](CC(=O)NCc3ccc(-c4ccccc4)cc3)O[C@H](CO)[C@@H]1O2	-
C[C@H](CO)N1C[C@H](C)[C@H](CN(C)Cc2ccccc2C(F)(F)F)OCc2ccccc2-c2c(n(C)c3ccccc23)C1=O	-59.4
COc1ccc2c3c(n(C)c2c1)[C@@H](CO)N(CC1CC1)CC31CN(C(=O)c2ccc(F)cc2)C1	-26
COc1ccccc1CN(C)C[C@H]1OCc2ccccc2-c2c(n(C)c3ccccc23)C(=O)N([C@H](C)CO)C[C@H]1C	-
O=C(C[C@@H]1CC[C@@H](NC(=O)CC2CC2)[C@@H](CO)O1)NCc1ccc(-c2ccccc2)cc1	-
CCCC#Cc1ccc([C@@H]2[C@@H](CO)N3C(=O)CN(C(=O)Nc4ccccc4)C[C@H]23)cc1	-
COc1ccc(NC(=O)N2C[C@@H]3N[C@H](C2)C3c2ccc(-c3cccnc3)cc2)cc1 (stereo partly specified)	-
O=C(Nc1ccccc1)N1C[C@H]2[C@@H](c3ccccc31)[C@H](CO)N2Cc1ccccc1	-
CCN1[C@@H]2c3ccc(C4=CCCC4)c(=O)n3C[C@@H]2[C@@H](CO)[C@@H]1C(=O)NCCCN(C)C	-
CC(=O)N1CC(=O)N2[C@H](CO)[C@@H](c3ccc(C#Cc4cccnc4)cc3)[C@@H]2C1	-
Cc1cccc(-c2ccc(C3[C@@H]4CN(C(=O)Cc5ccncc5)C[C@H]3N4)cc2)c1 (stereo partly specified)	-
COc1ccc2c3c([nH]c2c1)[C@@H](CO)N(C(=O)c1ccc(F)cc1)CC31CCN(C(=O)NC(C)C)CC1	-16
CN1c2ccc(-c3ccccc3F)cc2[C@H]2[C@H](CCN2C(=O)CN2CCOCC2)[C@@H]1CO	-
O=C(Nc1ccccc1F)N1C[C@@H]2[C@H](c3ccccc31)[C@@H](CO)N2C(=O)Cc1ccccc1	-
CN(C)CC(=O)Nc1ccc2c(c1)[C@@H]1C[C@@H](CC(=O)NCc3ccc(-c4ccccc4)cc3)O[C@H](CO)[C@@H]1O2	-
C[C@H](CO)N1C[C@H](C)[C@@H](CN(C)Cc2ccc(C(F)(F)F)cc2)OCc2cnnn2CCCC1=O	-
C[C@H](CO)N1C[C@H](C)[C@H](CN(C)Cc2ccccc2F)Oc2cc(C3=CCCCC3)ccc2S1(=O)=O	-
O=C(c1cccnc1)N1C[C@@H]2N[C@H](C1)C2c1ccc(-c2ccccc2)cc1 (stereo partly specified)	-
C[C@H]1CN([C@@H](C)CO)C(=O)CCCn2nncc2CO[C@@H]1CN(C)Cc1ccc(O)cc1	-
O=C(Cc1ccncc1)N1C[C@@H]2N[C@H](C1)C2c1ccc(/C=C/c2ccccc2)cc1 (stereo partly specified)	-28!
CCCNC(=O)N1CC2(C1)CN(Cc1ccc(F)cc1)[C@H](CO)c1[nH]c3cc(OC)ccc3c12	-
C[C@@H]1CN([C@H](C)CO)C(=O)c2c(c3ccccc3n2C)-c2ccccc2CO[C@@H]1CN(C)Cc1ccc(Cl)c(Cl)c1	-18.7
O=C(CC(F)(F)F)N1C[C@H]2[C@@H](c3ccccc31)[C@@H](CO)N2CC1CCCCC1	-
Cc1ccc(S(=O)(=O)N2C[C@H](O)COC[C@H]3O[C@@H](CC(=O)N[C@H]4CCN(Cc5ccccc5)C4)CC[C@@H]32)cc1	-
C[C@H]1CN([C@@H](C)CO)C(=O)c2c(c3ccccc3n2C)-c2ccccc2CO[C@H]1CN(C)C	-
O=C1CNC[C@H]2[C@@H](c3ccc(C#CC4CCCCC4)cc3)[C@H](CO)N12	-
